High-throughput results as filed in PubChem.
An excerpt weighted towards active compounds, which were near 0.39% of everything screened.
AT treatment = qHTS Assay for Identifying a Potential Treatment of Ataxia-Telangiectasia | F2112 A-T fibroblasts, KAP-1 phosphorylation AlphaLISA; neocarzinostatin DNA damage 30 min before lysis | Potency, µM (highest dose often 57.5 µM), inactives show at the highest dose activation, hits mostly activators | 320,000 compounds, 0.19% hits | AID 485349, 2010; note: potency is the fitted concentration of half-maximal effect; % of control where 0% means no effect; nearly all actives have a fitted effect of over 45% in size
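ATM-like activity read as KAP-1 phosphorylation via AlphaLISA donor/acceptor antibody pairs after lysis and 6 hr at 25C. Cells were ATM-null patient fibroblasts (F2112, hTERT), dosed 60 min, then exposed to the DSB inducer NCS for 30 min.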
TRPV1 PAM = HTS Assay for Compounds that Act as Potentiators of the Vanilloid Receptor 1; Transient receptor potential cation channel subfamily V member 1 (Homo sapiens), Q8NER1; TRPV1-expressing cells, Fluo-8 calcium influx, capsaicin EC20 potentiation; potentiation, % at 8.33 µM; 320,000 compounds, 0.02% hits; in the data active = potentiation above about 80%; inconclusive = between about 30% and that limit; note: 0% is about no effect
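TRPV1-expressing cells were cultured overnight at 35.5C and loaded with Fluo-8 calcium dye for 40 to 90 min at room temperature. After a 10 s baseline, compound was added and calcium influx was read kinetically for 3 min (ex 480/em 520 nm).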
TRPV1 agonist = HTS Assay for Compounds that Act as Agonists of the Vanilloid Receptor 1 | Transient receptor potential cation channel subfamily V member 1 (Homo sapiens), Q8NER1 | TRPV1-expressing cells, Fluo-8 calcium influx, agonist mode | activation, % at 8.33 µM | 320,000 compounds, 0.19% hits | AID 540275, 2011; in the data active = activation above about 80%; inconclusive = between about 30% and that limit; note: 0% is about no effect
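Cells expressing TRPV1 were dye-loaded with Fluo-8 and read kinetically: 10 s baseline, 3 min after compound (agonist portion), then 2 min after EC20 capsaicin (allosteric enhancer portion). Calcium-bound dye fluorescence at 480/520 nm.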
Apoferritin bind = qHTS Assay for Identification of Novel General Anesthetics; apoferritin/1-aminoanthracene competitive binding, fluorescence; Potency, µM (doses to about 77.5 µM), for the others: top-dose activity change, negative = displacement, actives largely listed as inhibitors; Ferritin light chain (Equus caballus), P02791; 350,000 compounds, 0.074% hits; AID 485281, 2010; note: potency is the fitted concentration of half-maximal effect; % is set by controls: 0 for no effect and ±100 for the full control effect; nearly all actives have a fitted effect of over 20% in size
Target sequence (P02791 2-175 limits assumed): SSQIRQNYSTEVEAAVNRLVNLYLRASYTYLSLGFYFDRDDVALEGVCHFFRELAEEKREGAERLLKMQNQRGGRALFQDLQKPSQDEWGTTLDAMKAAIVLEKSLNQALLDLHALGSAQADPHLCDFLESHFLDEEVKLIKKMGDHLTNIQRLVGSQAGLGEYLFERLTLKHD
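Probe: 1-aminoanthracene (50% saturated, PBS). Protein: horse-spleen apoferritin, 10 uM. Incubation: 10 min, room temperature. Detection: 380 nm excitation, 535 nm emission. Analysis: normalized response, four-parameter Hill.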
CBFb-RUNX1 inh = qHTS Assay for Compounds Blocking the Interaction Between CBF-beta and RUNX1 for the Treatment of Acute Myeloid Leukemia; Potency, µM (top dose mostly 59.8 µM), for the others: at the highest dose activity, negative = inhibition, actives largely listed as inhibitors; 230,000 tested, under 10 active; Runt-related transcription factor 1 (Homo sapiens) + Core-binding factor subunit beta …; AlphaScreen CBFb-His/RUNX1-biotin binding, biochemical; note: % of control where 0% means no effect
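CBF-beta (His) and RUNX1 (biotin), 30 nM each; 20 min preassociation; + compound, 15 min; + beads 50 ng each (Ni, streptavidin), 90 min; RT; AlphaScreen read.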
Numbers without * were called inactive; [ ] = another dose, or the depositor's remark. Unless noted, calls come from the whole dose curve; as a rule, active = well fitted curve in the direction sought with a large enough effect; inconclusive = small, poorly fitted or top-dose-only effect, or another doubt; inactive = no such curve, though single readings can be large; an effect the other way counts as inactive or inconclusive.

What do the screens show for `Cc1ccc(N2C(=O)c3cccc4c(N)ccc(c34)C2=O)c2cccnc12`?
AT treatment: -6%; TRPV1 PAM: -8; TRPV1 agonist: 94*; Apoferritin bind: 52%; CBFb-RUNX1 inh: 7%

What do the screens show for `CCOc1ccc(CNC(=O)c2cnc3sc(N4CCOCC4)nn3c2=O)cc1`?
Apoferritin bind: -9%

Results for O=C(/C=C/c1ccc(/C=C/C(=O)Nc2ccc(C3=NCCN3)cc2)cc1)Nc1ccc(C2=NCCN2)cc1 ?
Apoferritin bind: 44%; CBFb-RUNX1 inh: inconclusive

Results for C[C@H](NC(=O)[C@@H](Cc1c[nH]c2ccccc12)NC(=O)[C@@H](N)Cc1cnc[nH]1)C(=O)N[C@@H](Cc1c[nH]c2ccccc12)C(=O)N[C@H](Cc1ccccc1)C(=O)N[C@@H](CCCCN)C(N)=O ?
Apoferritin bind: -12%; CBFb-RUNX1 inh: 12%

Results for CC(O)CCCCCCC/C=C/C=C/C(N)=O (stereo not drawn) ?
Apoferritin bind: -21%[15.3 µM]; CBFb-RUNX1 inh: -1%[13.1 µM]

How did N#Cc1nc(NCC2CC2)nc(Nc2ccccc2)n1 do in these assays?
Apoferritin bind: -6%

What do the screens show for `CC(C)c1ccc(OC(=O)c2cc(-c3ccccc3)on2)cc1`?
Apoferritin bind: 14µM*

What do the screens show for `CC(=O)N(CCC1(C(C)C)CCOC(C)(C)C1)C(C)c1cccs1` (stereo not drawn)?
AT treatment: 5%; TRPV1 PAM: -1; TRPV1 agonist: 26; Apoferritin bind: -11%; CBFb-RUNX1 inh: 6%

How did c1ccc2c(N3CCOCC3)nc(N3CCOCC3)nc2c1 do in these assays?
TRPV1 PAM: 29; TRPV1 agonist: 2; Apoferritin bind: 63%; CBFb-RUNX1 inh: -8%

How did O=C1OCCN1C(=O)[C@H]1[C@H](c2ccc(Cl)cc2)C(c2cccc(Cl)c2)=NN1c1ccccc1 do in these assays?
AT treatment: 35µM*; TRPV1 PAM: -8; TRPV1 agonist: 16; Apoferritin bind: 579%; CBFb-RUNX1 inh: inconclusive

Results for Cc1cc(C)n(-c2n[nH]c(=O)c3ccccc23)n1 ?
AT treatment: 18µM*; TRPV1 PAM: 2; TRPV1 agonist: 1; Apoferritin bind: 5%; CBFb-RUNX1 inh: 3%

How did C[C@H]1Cc2c(-c3ccccc3)nc3c(c2CO1)CN(C(=O)c1cc(I)ccc1F)CC3 do in these assays?
CBFb-RUNX1 inh: 1%[13.1 µM]

Results for CC(C)n1c(N2CCN(C(=O)Nc3ccc(Cl)cc3)CC2)nc2ccccc21 ?
AT treatment: -4%; TRPV1 PAM: -15; TRPV1 agonist: 82*; Apoferritin bind: -1%; CBFb-RUNX1 inh: 5%

Results for COC(=O)N[C@@H](/C=C/c1ccccc1)C[N+](=O)[O-] ?
CBFb-RUNX1 inh: 10%

Results for Cc1ccc2nc(NC(=O)c3ccc4c(c3)OCO4)sc2c1 ?
AT treatment: 14%; TRPV1 PAM: 3; TRPV1 agonist: 82*; Apoferritin bind: -11%; CBFb-RUNX1 inh: -4%

How did COC(=O)c1ccc(CNC(=O)COC(=O)CCC2CCCC2)cc1 do in these assays?
AT treatment: -4%; TRPV1 PAM: -27; TRPV1 agonist: 84*; Apoferritin bind: -21%; CBFb-RUNX1 inh: -14%

What do the screens show for `O=C(CCCOc1ccc(Cl)cc1)N1CCCCC1`?
AT treatment: 14%; TRPV1 PAM: -14; TRPV1 agonist: 90*; Apoferritin bind: -14%; CBFb-RUNX1 inh: inconclusive

What do the screens show for `CCCCc1nc2c(c3c1C[C@H](C)OC3)CN(C(=O)c1cccnc1)CC2`?
CBFb-RUNX1 inh: 6%[13.1 µM]

How did Clc1ccc(-c2nc3cnccn3c2NC2CCCC2)cc1 do in these assays?
TRPV1 PAM: -15; TRPV1 agonist: 22; Apoferritin bind: 877%; CBFb-RUNX1 inh: 24%

What do the screens show for `Cc1ccc(-n2nc(C)c3c(C)c(CCC(=O)NCc4ccccc4Cl)c(C)nc32)cc1`?
Apoferritin bind: -4%

Results for CN(C)C(=O)NC1CCCCCCC1 ?
Apoferritin bind: -11%; CBFb-RUNX1 inh: 0%

Results for CC(=O)c1ccc(Nc2ncnc3c2oc2ccccc23)cc1 ?
AT treatment: 0%; TRPV1 PAM: -11; TRPV1 agonist: 88*; Apoferritin bind: -11%; CBFb-RUNX1 inh: 4%

What do the screens show for `O=C(COC(=O)c1ccc(S(=O)(=O)NCc2ccco2)cc1)NC1CCCCCC1`?
AT treatment: 1%; TRPV1 PAM: -1; TRPV1 agonist: 5; Apoferritin bind: 35µM*; CBFb-RUNX1 inh: -1%

How did Cc1ccc(OC(F)F)c(NC(=O)Nc2cccc(C(F)(F)F)c2)c1 do in these assays?
AT treatment: 28µM*; TRPV1 PAM: 10; TRPV1 agonist: -1; Apoferritin bind: -19%; CBFb-RUNX1 inh: 2%

What do the screens show for `COc1ccc(C2CC(c3ccccc3)Oc3cc4c(cc32)OCO4)cc1` (stereo not drawn)?
Apoferritin bind: -2%; CBFb-RUNX1 inh: inconclusive

How did Cc1ccc(C(=O)Oc2oc(-c3ccccc3)nc2C=Nc2ccc(N(C)C)cc2)cc1 do in these assays?
AT treatment: 0%; TRPV1 PAM: -10; TRPV1 agonist: -5; Apoferritin bind: -4%; CBFb-RUNX1 inh: -2%

Results for Cn1cc(C(=O)N/N=C/c2ccc3c(c2)OCO3)c2ccccc21 ?
AT treatment: 22µM*; TRPV1 PAM: -10; TRPV1 agonist: inconclusive; Apoferritin bind: -13%; CBFb-RUNX1 inh: 3%

What do the screens show for `CC1CCC(C(C)C)C(P(=O)(c2ccccc2)c2ccccc2)C1` (stereo not drawn)?
Apoferritin bind: 2%; CBFb-RUNX1 inh: 19%

What do the screens show for `O=C(NCCNC(=O)c1ccccc1)c1ccccc1`?
AT treatment: -2%; TRPV1 PAM: 2; TRPV1 agonist: 3; Apoferritin bind: 3%; CBFb-RUNX1 inh: 12%
